# FLuc modulator = firefly luciferase modulation, counter-screen for miR-21 project | purified FLuc, Km substrates, luminescence inhibition | Potency, µM (highest dose often 57.5 µM), without a hit: at the highest dose activity change, negative = inhibition, most hits filed as inhibitors | 360,000 tested, 6.9% active;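 also: plate controls were vehicle for no effect and reference inhibitor for full effect; nearly all actives have a fitted effect of over 55% in size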
# Target sequence (P08659 whole entry, looked up): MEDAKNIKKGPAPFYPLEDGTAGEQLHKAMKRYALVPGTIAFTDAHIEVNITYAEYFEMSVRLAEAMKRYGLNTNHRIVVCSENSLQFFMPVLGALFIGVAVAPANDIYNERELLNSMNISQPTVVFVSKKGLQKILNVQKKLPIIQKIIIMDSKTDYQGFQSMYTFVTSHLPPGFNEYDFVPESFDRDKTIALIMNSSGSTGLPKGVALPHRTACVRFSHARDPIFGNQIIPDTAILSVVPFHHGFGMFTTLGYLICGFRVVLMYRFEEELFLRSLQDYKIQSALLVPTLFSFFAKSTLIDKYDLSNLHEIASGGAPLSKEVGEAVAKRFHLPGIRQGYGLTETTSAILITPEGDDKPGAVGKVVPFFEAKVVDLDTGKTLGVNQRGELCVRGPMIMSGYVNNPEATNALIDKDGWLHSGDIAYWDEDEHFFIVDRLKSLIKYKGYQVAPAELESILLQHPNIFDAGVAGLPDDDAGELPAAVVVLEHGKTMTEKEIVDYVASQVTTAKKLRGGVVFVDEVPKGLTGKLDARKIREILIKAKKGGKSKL
#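 Purified P. pyralis luciferase, 10 nM final, with Km-level 10 uM D-luciferin and 10 uM ATP in 50 mM Tris acetate pH 7.5, 10 mM Mg acetate, 0.01% Tween-20, 0.05% BSA; 6-point qHTS titration about 60 µM downward; luminescence read.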
# SMN2 splice enh = increases expression of the SMN2 splice variant | HEK293 SMN2-luciferase splicing reporter, luminescence, 30-36 h | Potency, µM (top dose mostly 46.1 µM), for the others: at the top dose activity change, positive = activation, actives largely listed as activators | 210,000 tested, 2.8% active; also: % of control where 0% means no effect; nearly all actives have a fitted effect of over 55% in size
#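 HEK293 cells carry an SMN2 minigene-luciferase reporter in which exon 7 inclusion puts luciferase in frame. Cells were seeded at 2000 cells/well, attached for 10-12 hours, then exposed to compounds for 30-36 hours at 37C before ONE-Glo luminescence.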
# Rab9 promoter act = activators of Rab9 promoter; AID 485297; 320,000 tested, 2.8% active; Huh7 Rab9 promoter-luciferase reporter, luminescence, 24 h; Potency, µM (doses to about 9.22 µM), for inactives: at the highest dose activation, negative = inhibition, hits mostly activators; also: % of control where 0% means no effect; nearly all actives have a fitted effect of over 60% in size
#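 Cells were plated at 1500 per well in reduced-serum medium with 10% FBS and left 2 h. Compound in DMSO was then added for 24 h at 37 °C. Reporter signal was read by luminescence after 10 min with luciferase detection reagent.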
# ELG1 genotox = inducers of genotoxicity in HEK293T ELG1-luciferase cells; HEK293T ELG1-luciferase reporter, luminescence, 16 h; Potency, µM (top dose mostly 46 µM), inactives show at the top dose activity change, positive = activation, usual class: activators; 330,000 tested, 1.3% active; also: % of control where 0% means no effect; nearly all actives have a fitted effect of over 60% in size
#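 Genotoxicity was scored as increased ELG1-luciferase reporter signal, measured by ONE-Glo luminescence (30 min, room temperature). Compound or vehicle exposure of the HEK293T reporter cells lasted 16 hr at 37°C.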
# NPC1 prom act = activates the NPC1 promoter; Huh7 NPC1 promoter luciferase reporter, 24 h; Potency, µM (highest dose often 9.22 µM), for inactives: at the top dose activation, hits mostly activators; 320,000 tested, 2.4% active; AID 485313; also: % of control where 0% means no effect; nearly all actives have a fitted effect of over 60% in size
#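 Stable NPC1-promoter luciferase Huh7 line; cpd (DMSO) 24 h, 37 °C, 5% CO2; Amplite luciferase reagent 10 min RT; luminescence readout. qHTS format.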
# uPA generation = blocks generation of uPA at the cell surface. cell surface uPA generation assay, qHTS. Potency, µM (doses to about 38.3 µM), for inactives: at the highest dose activity change, negative = inhibition, hits mostly inhibitors. 330,000 tested, 0.31% active; active = well fitted inhibition curve with a large enough effect; inconclusive = small, poorly fitted or top-dose-only effect; inactive = no such curve, though single readings can be large or run the other way; tested in mouse RAW 264.7 cells; also: % is scaled to controls: 0 for no effect and ±100 for the full control effect; nearly all actives have a fitted effect of over 55% in size
# * hit, by the source's call; ? = inconclusive; · = no result shown; [ ] = another dose, or the depositor's remark. This is a sample that favours compounds with a hit; in the whole collection about 7.3% have one here. Unless noted, calls follow the shape of the dose curve; as a rule, active = well fitted curve in the direction sought with a large enough effect; inconclusive = small, poorly fitted or top-dose-only effect, or another doubt; inactive = no such curve, though single readings can be large; an effect the other way counts as inactive or inconclusive. Potency is read from the fitted curve at half-maximal effect.
SMILES,FLuc modulator,SMN2 splice enh,Rab9 promoter act,ELG1 genotox,NPC1 prom act,uPA generation
Cc1noc(C)c1S(=O)(=O)NCc1cccc(Cl)c1,-2%,·,0%,-4%,6%,-8%
COc1ccc(-c2cn3cccnc3n2)cc1NC(=O)c1cc(OC)c(OC)c(OC)c1,21µM*,21%,21%,-6%,-2%,-1%
CCCCOc1ccccc1Cn1c(=O)sc2ccccc21,-16%,-20%,·,·,·,·
CCOc1ccc(OCC)c(Nc2cc(C)nc3ncnn23)c1,-1%,11µM*,-5%,21µM*,-9%,-8%
COc1cc(/C=N/Nc2cccc3cccnc23)cc(OC)c1O,2.7µM*,?,?,6%,-2%,?
O=C(CSc1nc(-c2ccc(F)cc2)[nH]c1-c1ccc(F)cc1)Nc1ccc2c(c1)OCCO2,?,-1%,·,·,·,·
Cc1c(C(=O)N(C)c2cccc(C(F)(F)F)c2)sc2nc3n(c(=O)c12)CCCCC3,13µM*,·,·,·,·,·
O=C(CSc1nnc(C2CCCCC2)o1)Nc1ccccc1Cl,?,·,3.5µM*,?,?,6%
CCN(Cc1cnn(C)c1)C(=O)c1cc(COc2cc(C)c(Cl)c(C)c2)on1,?,·,19%,4%,1%,4%
COC(=O)c1sccc1NC(=O)Nc1cccc([N+](=O)[O-])c1,6.7µM*,·,12%,7%,-2%,1%
Cc1cc(C)n(-c2ccc(C(=O)Nc3ccccn3)cc2)n1,6µM*,1.6µM*,0.5µM*,?,0.89µM*,?
Cc1cc(C(=O)NNS(=O)(=O)c2cc(C(=O)O)ccc2Cl)c(C)n1-c1ccccc1,24µM*,·,-7%,0%,-2%,3%
COc1ccc(NC(=O)c2ccco2)cc1NC(=O)COc1ccc(Cl)cc1C,-5%,-12%,·,·,·,·
Cc1ccc(C2N(C)C(=O)c3ccccc3N2C)cc1 (configuration not stated),4%,·,5%,-6%,1%,-7%
CCOC(=O)c1cc2c(=O)n3ccccc3nc2n(CC(C)C)c1=NC(=O)COc1ccc(Cl)cc1,0%,2%,·,·,·,·
O=C(Nc1sc2c(c1C(=O)Nc1cccc(Cl)c1)CCCC2)c1cccs1,-19%,-4%,·,·,·,·
Cc1cccc(Cn2c(SCc3ccc(C(=O)NCc4ccccc4)cc3)nc3cccnc32)c1,2%,·,·,·,·,·
CN=c1scc(C)n1/N=C/c1ccc(O)cc1,3µM*,?,2.2µM*,3.2µM*,3.2µM*,-14%
COCCCn1c(SCC(=O)n2c(C)c(C)c3ccccc32)nnc1-c1ccoc1C,5%,-10%,17%,18µM*,1%,-2%
CCOC(=O)c1ccc(CNC(=O)c2cc(COc3ccccc3SC)on2)o1,8.5µM*,·,?,?,2.5µM*,-21%
Cc1c(Cl)cccc1NC(=O)CCn1c(=O)c2cccn2c2ccccc21,-3%,·,·,·,·,·
CC(OC(=O)c1ccc2c(c1)OCCO2)C(=O)c1ccccc1 (configuration not stated),0.85µM*,·,0.5µM*,?,0.71µM*,-4%
Cc1ccc(NC(=O)CSc2n[nH]c(-c3ccncc3)n2)cc1,?,7%,0%,-3%,0%,1%
O=c1c2ccccc2oc2cc(C#CC3(O)CCCCC3)ccc12,·,·,·,·,·,4.5µM*
CCCCCC(=O)Nc1ccc(S(=O)(=O)Nc2nccc(C)n2)cc1,-14%,-19%,3%,2%,-3%,0%
SMILES,FLuc modulator,SMN2 splice enh,Rab9 promoter act,ELG1 genotox,NPC1 prom act,uPA generation
Cc1cc(NC(=O)c2ccccc2)cc(NC(=O)c2ccccc2)c1C,?,·,3%,4%,13%,2%
Cc1c(C(=O)NCc2ccccc2)oc2ccc(S(=O)(=O)N3CCC(C)CC3)cc12,0%,-12%,·,·,·,·
CC(C)c1c(C(=O)N/N=C/c2ccc3c(c2)OCO3)nnn1-c1nonc1N,9.5µM*,·,12%,2%,1%,-19%
COc1ccccc1/C=C\C=N\NC(=O)c1ccco1,?,23%,?,?,20%,-2%
CCOc1ccc(N=CC2=C(O)CC(C)(C)CC2=O)cc1,24µM*,-10%,-2%,?,-2%,1%
COc1cc(/C=N/NC(=O)c2cc3ccccc3cc2O)ccc1OCCN1CCCCC1,?,11%,0%,2%,2%,-1%
Clc1ccc(CONc2ncnc3nonc23)c(Cl)c1,?,?,3.5µM*,3%,?,-2%
CCOC(=O)c1[nH]c(C)c(CCC(=O)Nc2cc(Cl)ccc2C)c1C,-6%,·,·,·,·,·
CCc1ccc(NC(=S)N2CCCC2)cc1,21µM*,·,?,18µM*,?,-5%
COc1ccc(CN2CCC(n3nccc3NC(=O)c3ccc4c(c3)OCO4)CC2)cc1C,-5%,·,3%,0%,0%,-14%
CN(C)Cc1ccc(O)c(CN(C)C)n1,·,-7%[9.22 µM],·,·,·,·
Cn1c(=NC(=O)c2ccccc2[N+](=O)[O-])sc2cccc(F)c21,0.6µM*,·,0.5µM*,?,0.56µM*,-7%
N/C(=N\OC(=O)CCCc1ccccc1)c1cccc([N+](=O)[O-])c1,?,13%,0%,0%,-1%,3%
CCN(CCO)c1ccc(N=Nc2cc(C)[nH]n2)cc1,0.27µM*,·,?,?,?,-24%
CCCC(=O)Nc1nc2ccc(OC)cc2s1,7.6µM*,10µM*,1.8µM*,?,0.89µM*,-15%
CCOC(=O)C1CCN(S(=O)(=O)c2ccccc2)CC1,1%,·,-1%,-1%,-4%,-3%
CCC(CO)Nc1ncnc2c1cnn2-c1ccc(OC)cc1 (configuration not stated),6.7µM*,10µM*,1µM*,2.6µM*,1µM*,?
Cc1ccc(NC(=O)CN(C)C(=O)c2cc3ccccc3o2)cc1,-2%,8%,-1%,1%,-6%,1%
O=C(O)c1ccc(Cn2nnc3sc4c(c3c2=O)CCCC4)cc1,13µM*,5%,?,?,29%,-3%
CCOC(=O)c1ccc(NC(=O)N2CCCCC2)cc1,13µM*,?,3.2µM*,10µM*,2.5µM*,-5%
O=C1c2cccc3c(N4CCCCC4)ccc(c23)C(=O)N1c1ccccn1,?,-31%,20%,-2%,13%,3%
Cc1nn(CC(=O)NC2CC2)c(=O)c2cc3ccccc3n12,-5%,-4%,·,·,·,·

# Screening data deposited in PubChem BioAssay by National Center for Advancing Translational Sciences (NCATS).
